# This is one part of a sample in which hits are shown more often than they occur.
# TDP1 cell CPT: DT40-hTDP1 cell growth loss with CPT. chicken DT40 Tdp1-/-;hTDP1 cells + 20 nM CPT, ATP luminescence, 48 h. Potency, µM (doses to about 46.2 µM), most hits filed as inhibitors. 420,000 compounds, 12% hits. AID 686979; note: nearly all actives have a fitted effect of over 55% in size
#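 Chicken DT40 Tdp1-/- cells stably complemented with human TDP1 were seeded at 400 cells/well in medium containing 20 nM camptothecin, exposed to pin-transferred compounds, and grown at 37 °C for at least 48 hr. Viability was read as ATP luminescence.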
# IL1B secr inh: blocks inflammasome-driven IL-1 beta release. THP-1 LPS/ATP IL-1B secretion, AlphaLISA, 16 h; active compounds read low. activity change, % at 57.5 µM. 360,000 compounds, 4.7% hits. AID 743279; in the data active = activity change below about -50%; inconclusive = mostly about -30% to -49%
#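 Secreted IL-1B measured by AlphaLISA bead assay after 16 h compound exposure of THP-1 cells; compounds (final up to 57.5 uM) added 1 h before LPS (250 ng/mL) and ATP (1.25 mM) stimulation; lower signal means less secretion.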
# HT1080 IDH1KD tx: toxicity to HT-1080 IDH1 knockdown cells (counter line); HT-1080 IDH1 knockdown viability, ATP luminescence, 48 h; Potency, µM (highest dose often 46.1 µM), hits mostly cytotoxic; 360,000 compounds, 2% hits; AID 686971
#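 CellTiter-Glo luminescence after 48 h compound exposure at 37 degrees C of IDH1-knockdown HT-1080 cells in 5% FBS RPMI. %Activity scaled between DMSO wells and cell-free media wells, with curves fitted and assigned curve classes.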
# TDP1 cell noCPT: qHTS for Inhibitors of human tyrosyl-DNA phosphodiesterase 1 (TDP1): qHTS in cells in absence of CPT; DT40 Tdp1-/- hTDP1 cells, no CPT, ATP luminescence, 48 h; Potency, µM (doses to about 46.2 µM), most hits filed as inhibitors; 420,000 compounds, 15% hits; AID 686978, 2013; note: nearly all actives have a fitted effect of over 55% in size
#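 Growth kinetics read by CellTiter-Glo luminescence after ≥48 hr at 37 °C. Cells: DT40 Tdp1-/- stably carrying human TDP1, 400 per well, compound exposure in the absence of CPT (DMSO vehicle).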
# HT1080NT lethal: kills 2HG-producing HT-1080-NT fibrosarcoma cells; HT-1080-NT fibrosarcoma viability, CellTiter-Glo ATP luminescence, 48 h; Potency, µM (highest dose often 46.1 µM), actives largely listed as cytotoxic; 360,000 compounds, 1.6% hits; AID 686970;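 note: NT is the 2HG producing partner of a matched IDH1 knockdown line; nearly all actives have a fitted effect of over 55% in size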
#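 A 48-hour cytotoxicity screen used HT-1080-NT cells plated 2 hours before compound delivery. ATP-based CellTiter-Glo luminescence measured viability, normalized to DMSO and no-cell controls.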
# 12-LOX inh: blocks human arachidonate 12S-lipoxygenase. P18054. purified 12hLO, xylenol orange hydroperoxide absorbance. Potency, µM (titrated, usually from 108 µM), most hits filed as inhibitors. 580,000 compounds, 1.1% hits
# Target sequence (P18054 whole entry, looked up): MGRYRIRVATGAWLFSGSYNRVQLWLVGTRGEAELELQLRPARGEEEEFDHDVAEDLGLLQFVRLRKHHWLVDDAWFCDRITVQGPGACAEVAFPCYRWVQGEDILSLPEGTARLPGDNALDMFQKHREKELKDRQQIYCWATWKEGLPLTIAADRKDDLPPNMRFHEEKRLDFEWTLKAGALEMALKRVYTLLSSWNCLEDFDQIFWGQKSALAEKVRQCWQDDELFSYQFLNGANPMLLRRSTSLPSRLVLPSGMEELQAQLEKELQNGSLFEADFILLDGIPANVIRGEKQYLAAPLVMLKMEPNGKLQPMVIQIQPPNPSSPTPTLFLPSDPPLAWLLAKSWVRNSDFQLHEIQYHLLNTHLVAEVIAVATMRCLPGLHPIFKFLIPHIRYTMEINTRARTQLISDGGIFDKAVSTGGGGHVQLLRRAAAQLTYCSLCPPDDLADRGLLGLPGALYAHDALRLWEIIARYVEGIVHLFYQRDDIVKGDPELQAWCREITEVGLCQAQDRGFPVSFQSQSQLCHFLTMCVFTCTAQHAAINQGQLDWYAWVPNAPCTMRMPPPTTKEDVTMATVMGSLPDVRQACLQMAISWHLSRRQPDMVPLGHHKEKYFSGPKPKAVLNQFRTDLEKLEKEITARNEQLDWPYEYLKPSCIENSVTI
#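 Purified human 12hLO at 150 nM in 25 mM Hepes, 0.01% Triton X-100, pH 7.0, preincubated 15 min at room temperature with compound. Reaction started with 40 uM arachidonic acid, 30 min at room temperature. Hydroperoxide measured by Fe-xylenol orange, 573/405 nm absorbance ratio.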
# A number is an active result; – = inactive; ? = inconclusive; · = not tested or not shown; [ ] = remark or other dose. Unless noted, calls come from the whole dose curve; as a rule, active = well fitted curve in the direction sought with a large enough effect; inconclusive = small, poorly fitted or top-dose-only effect, or another doubt; inactive = no such curve, though single readings can be large; an effect the other way counts as inactive or inconclusive.
SMILES,TDP1 cell CPT,IL1B secr inh,HT1080 IDH1KD tx,TDP1 cell noCPT,HT1080NT lethal,12-LOX inh
CS(=O)(=O)N(CC(=O)N1CCN(c2ccccc2)CC1)c1ccc(Cl)c(C(F)(F)F)c1,?,–,–,?,–,–
CC(CN1CCCCC1)OC(=O)C(C)(c1ccccc1)c1ccccc1 (stereo unspecified),?,–,–,21µM,–,–
Brc1cccc(-c2nnc(SCc3ccon3)n2-c2ccccc2)c1,?,–,–,15µM,–,–
O=C(NNS(=O)(=O)c1ccc(F)cc1F)C1Cc2c(ccc3ccccc23)O1 (stereo unspecified),18.4µM,–,–,18.4µM,–,–
CCCCNCCCOc1ccc(C)cc1Br,18µM,·,–,16µM,–,–
O=Cc1ccccc1OCc1ccc2c(c1)OCO2,5.2µM,–,?,2.9µM,?,–
COc1ccc(Br)cc1C(=O)Nc1ccccc1-c1ccccc1,?,–,–,29µM,?,–
Cc1ccc(-c2nc(CSc3nnc(C)n4c3cc3occc34)c(C)o2)cc1,–,·,·,?,·,–
O=C(Nc1cccnc1)C1CCCN(c2ncnc3c2nc2n3CCCCC2)C1 (stereo unspecified),–,–,–,?,–,–
CCc1nc2c(OCC=C(C)C)cccn2c1N(C)C(=O)c1ccc(OC)cc1,23µM,–,?,13µM,?,–
O=C(/C=C/c1ccccc1)CC(O)(c1ccccc1)C(F)(F)F (stereo unspecified),16µM,-99,10µM,11µM,13µM,–
O=C(COc1ccccc1)Nc1cc(S(=O)(=O)N2CCOCC2)ccc1N1CCCC1,–,–,–,–,–,–
Cc1ccc(C(NC(c2ccccc2)c2ccccc2)C(=O)O)cc1 (stereo unspecified),·,·,·,·,·,–
CSc1ncnc2c1ncn2CCCNC1CCN(Cc2ccccc2)CC1,?,?,–,23.1µM,–,?
Cc1ccc(C)c(NC(=O)/C(C#N)=C/c2ccccc2OC(F)F)c1,·,·,·,·,·,–
O=C1c2cc(S(=O)(=O)NCCO)ccc2-c2ccc(S(=O)(=O)NCCO)cc21,–,–,–,–,–,?
N#CC(C#N)=C1c2cc(S(=O)(=O)NCCO)ccc2-c2ccc(S(=O)(=O)NCCO)cc21,13µM,?,–,?,–,?
CCOc1c(C)cnc2c1c(=O)n(Cc1ccccc1Cl)c(=O)n2C,–,–,–,–,–,–
CCN(C(=O)COC(=O)C1=COCCO1)c1ccccc1,–,–,–,6.51µM,–,–
CN(C(=O)CSc1nnc(Nc2ccccc2)s1)c1c(N)n(Cc2ccccc2)c(=O)[nH]c1=O,?,–,–,?,–,–
COc1ccc2c(c1)OC[C@H]1[C@H]2N2C(=O)CN(Cc3ccccc3)C(=O)[C@@]2(C)[C@H]1c1ccccc1,18µM,-54,–,?,–,–
O=C(C[n+]1cccc2ccccc21)c1ccc(Cl)cc1,–,–,–,–,–,–
O=C(c1ccc(F)cc1)C1CCN(Cc2ccccc2F)CC1,–,–,–,?,–,–
COc1ccc2nc3cc(Cl)ccc3c(Nc3ccc(O)c(CN4CCN(C)CC4)c3)c2c1,1.84µM,-113.7,16.4µM,1.46µM,?,?
O=C(NCCc1ccccc1)C(=O)NCC(c1cccnc1)N1CCN(c2ccccc2)CC1 (stereo unspecified),20.6µM,·,·,16.4µM,·,–
SMILES,TDP1 cell CPT,IL1B secr inh,HT1080 IDH1KD tx,TDP1 cell noCPT,HT1080NT lethal,12-LOX inh
CC(C)CNC(=O)C1COC2(CCC(C)CC2)N1C(=O)c1cccc([N+](=O)[O-])c1 (stereo unspecified),·,·,·,·,·,–
Cc1ccc(S(=O)(=O)Cc2noc([C@@H]3C[C@@H](O)CN3Cc3cccc(OC(F)(F)F)c3)n2)cc1,·,·,·,·,·,–
COc1ccc(CN(C)C(=O)C2CSC3(C)CCC(=O)N23)c(OC)c1 (stereo unspecified),12µM,–,–,15µM,–,–
CN(C)CCCNC(=O)c1nc(-c2ccc3[nH]ccc3c2)no1,·,·,·,·,·,–
CCOC(=O)C1=C(CN(C)Cc2ccccc2)NC(=O)NC1c1ccc(OC(C)C)cc1 (stereo unspecified),16µM,·,·,16µM,·,–
Cc1cc(Cl)n2nc(C)c(-c3ccc(Cl)cc3)c2n1,?,-99,18µM,?,?,–
